# The sample as a whole holds a higher share of the strongest signals than the screen did.
# Experiments:
# Experiment in all cases: glycan array binding signal (z-score within array); higher = stronger binding
# Details in all cases: glycan notation: IUPAC condensed, linker removed
# [1] = target: Fuc(a1-2)Gal(b1-3)[Fuc(a1-4)]GlcNAc(b1-3)[Gal(b1-4)GlcNAc(b1-6)]Gal(b1-4)Glc
# How it was run: (§1)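 The binding signal is a Z-score computed within each array. Data were drawn from 3228 arrays in the Consortium for Functional Glycomics database, restricted to those with a known protein sequence. Scores were averaged over arrays of the same protein sequence at different concentrations or buffers, and over linkers, and negative values can be taken as non-binding.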
# [2] = target: Fuc(a1-2)Gal(b1-4)GlcNAc(b1-2)Man(a1-3)[Fuc(a1-2)Gal(b1-4)GlcNAc(b1-2)Man(a1-6)]Man(b1-4)GlcNAc(b1-4)GlcNAc
# How it was run: as §1
# [3] = target: Fuc(a1-2)Gal(b1-4)GlcNAc(b1-3)Gal(b1-4)GlcNAc
# How it was run: as §1
# [4] = target: Fuc(a1-2)Gal3S(b1-4)GlcNAc
# How it was run: as §1
# [5] = target: Fuc(a1-2)[Gal(a1-3)]Gal(b1-4)[Fuc(a1-3)]Glc
# How it was run: as §1
# [6] = target: Fuc(a1-2)[GalNAc(a1-3)]Gal(b1-4)GlcNAc(b1-3)GalNAc
# How it was run: as §1
# [7] = target: Fuc(a1-3)[3dGal(b1-4)]Glc
# How it was run: as §1
# [8] = target: Fuc(a1-3)[Gal(b1-4)]GlcNAc(b1-2)Man(a1-3)[Fuc(a1-3)[Gal(b1-4)]GlcNAc(b1-2)Man(a1-6)]Man(b1-4)GlcNAc(b1-4)GlcNAc
# How it was run: as §1
# [9] = target: Fuc(a1-3)[Gal(b1-4)]GlcNAc(b1-2)Man(a1-3)[Fuc(a1-3)[Gal(b1-4)]GlcNAc(b1-2)Man(a1-6)]Man(b1-4)GlcNAc(b1-4)[Fuc(a1-6)]GlcNAc
# How it was run: as §1
# [10] = target: Fuc(a1-3)[Gal3S(b1-4)]Glc
# How it was run: as §1
# [11] = target: Fuc(a1-6)GlcNAc
# How it was run: as §1
# [12] = target: Gal(a1-2)Gal
# How it was run: as §1
# [13] = target: Gal(a1-3)Gal(b1-4)GlcNAc(b1-2)Man
# How it was run: as §1
# [14] = target: Gal(b1-3)Gal(b1-4)GlcNAc
# How it was run: as §1
# [15] = target: Gal(b1-3)GalNAc(a1-3)[Fuc(a1-2)]Gal(b1-4)Glc
# How it was run: as §1
# [16] = target: Gal(b1-3)GalNAc(a1-3)[Fuc(a1-2)]Gal(b1-4)GlcNAc
# How it was run: as §1
# [17] = target: Gal(b1-3)GalNAc(b1-3)Gal
# How it was run: as §1
# [18] = target: Gal(b1-3)GalNAc(b1-3)Gal(a1-4)Gal(b1-4)Glc
# How it was run: as §1
# [19] = target: Gal(b1-3)GalNAc(b1-4)Gal(b1-4)Glc
# How it was run: as §1
# [20] = target: Gal(b1-3)GalNAc(b1-4)Gal3S(b1-4)Glc
# How it was run: as §1
# [21] = target: Gal(b1-3)GalNAc(b1-4)[Neu5Ac(a2-3)]Gal(b1-4)Glc
# How it was run: as §1
# [22] = target: Gal(b1-3)GalNAc(b1-4)[Neu5Gc(a2-3)]Gal(b1-4)Glc
# How it was run: as §1
# [23] = target: Gal(b1-3)GlcNAc(b1-3)Gal(b1-4)Glc
# How it was run: as §1
# [24] = target: Gal(b1-3)[GlcNAc(b1-6)]GalNAc
# How it was run: as §1
# [25] = target: Gal(b1-4)GlcNAc(b1-2)Man(a1-3)[GlcNAc(b1-4)][Gal(b1-4)GlcNAc(b1-2)Man(a1-6)]Man(b1-4)GlcNAc(b1-4)GlcNAc
# How it was run: as §1
# [26] = target: Gal(b1-4)GlcNAc(b1-2)Man(a1-6)Man(b1-4)GlcNAc(b1-4)GlcNAc
# How it was run: as §1
# [27] = target: Gal(b1-4)GlcNAc(b1-2)[Gal(b1-4)GlcNAc(b1-4)]Man(a1-3)[Gal(b1-4)GlcNAc(b1-2)Man(a1-6)]Man(b1-4)GlcNAc(b1-4)GlcNAc
# How it was run: as §1
# [28] = target: Gal(b1-4)GlcNAc(b1-2)[Gal(b1-4)GlcNAc(b1-6)]Man(a1-6)[Gal(b1-4)GlcNAc(b1-2)Man(a1-3)]Man(b1-4)GlcNAc(b1-4)[Fuc(a1-6)]GlcNAc
# How it was run: as §1
# [29] = target: Gal(b1-4)GlcNAc(b1-3)Fuc
# How it was run: as §1
# [30] = target: Gal(b1-4)GlcNAc(b1-3)[Fuc(a1-3)GlcNAc(b1-6)]Gal(b1-4)Glc
# How it was run: as §1
# [31] = target: Gal(b1-4)GlcNAc(b1-3)[Gal(b1-4)GlcNAc(b1-6)]Gal(b1-4)GlcNAc
# How it was run: as §1
# [32] = target: Gal(b1-4)GlcNAc(b1-3)[Gal(b1-4)GlcNAc(b1-6)]Gal(b1-4)GlcNAc(b1-3)[Gal(b1-4)GlcNAc(b1-6)]Gal(b1-4)GlcNAc(b1-3)[Gal(b1-4)GlcNAc(b1-6)]Gal(b1-4)GlcNAc(b1-3)[Gal(b1-4)GlcNAc(b1-6)]Gal(b1-4)GlcNAc(b1-3)Gal(b1-4)Glc
# How it was run: as §1
# [33] = target: Gal(b1-4)GlcNAc(b1-6)[Gal(b1-3)]GalNAc
# How it was run: as §1
# [34] = target: Gal3S(b1-4)[Fuc(a1-3)]Glc
# How it was run: as §1
# [35] = target: Gal6S(b1-3)GlcNAc6S
# How it was run: as §1
# [36] = target: Gal6S(b1-4)Glc
# How it was run: as §1
# [37] = target: GalNAc(b1-3)Gal(a1-4)Gal(b1-4)GlcNAc
# How it was run: as §1
# [38] = target: GalNAc(b1-4)Gal3S(b1-4)Glc
# How it was run: as §1
# [39] = target: Glc(a1-2)Glc
# How it was run: as §1
binder,measurement,setting,value
"PNA (Arachis hypogaea), P02872 (protein) MKPFCVFLTFFLLLAASSKKVDSAETVSFNFNSFSEGNPAINFQGDVTVLSNGNIQLTNLNKVNSVGRVLYAMPVRIWSSATGNVASFLTSFSFEMKDIKDYDPADGIIFFIAPEDTQIPAGSIGGGTLGVSDTKGAGHFVGVEFDTYSNSEYNDPPTDHVGIDVNSVDSVKTVPWNSVSGAVVKVTVIYDSSTKTLSVAVTNDNGDITTIAQVVDLKAKLPERVKFGFSASGSLGGRQIHLIRSWSFTSTLITTTRRSIDNNEKKIMNMASA",glycan array binding signal (z-score),[1],-0.127
same,glycan array binding signal (z-score),[2],-0.116
same,glycan array binding signal (z-score),[3],-0.144
same,glycan array binding signal (z-score),[4],-0.183
same,glycan array binding signal (z-score),[5],-0.09
same,glycan array binding signal (z-score),[6],-0.177
same,glycan array binding signal (z-score),[7],-0.195
same,glycan array binding signal (z-score),[8],-0.106
same,glycan array binding signal (z-score),[9],-0.162
same,glycan array binding signal (z-score),[10],-0.195
same,glycan array binding signal (z-score),[11],-0.195
same,glycan array binding signal (z-score),[12],-0.169
same,glycan array binding signal (z-score),[13],-0.115
same,glycan array binding signal (z-score),[14],-0.001
same,glycan array binding signal (z-score),[15],6
same,glycan array binding signal (z-score),[16],8.53
same,glycan array binding signal (z-score),[17],5.33
same,glycan array binding signal (z-score),[18],3.33
same,glycan array binding signal (z-score),[19],7.85
same,glycan array binding signal (z-score),[20],9.11
same,glycan array binding signal (z-score),[21],3.91
same,glycan array binding signal (z-score),[22],4.74
same,glycan array binding signal (z-score),[23],0.203
same,glycan array binding signal (z-score),[24],3.79
same,glycan array binding signal (z-score),[25],-0.309
same,glycan array binding signal (z-score),[26],-0.171
same,glycan array binding signal (z-score),[27],-0.118
same,glycan array binding signal (z-score),[28],-0.186
same,glycan array binding signal (z-score),[29],-0.195
same,glycan array binding signal (z-score),[30],-0.247
same,glycan array binding signal (z-score),[31],-0.153
same,glycan array binding signal (z-score),[32],4.16
same,glycan array binding signal (z-score),[33],5.42
same,glycan array binding signal (z-score),[34],-0.222
same,glycan array binding signal (z-score),[35],-0.244
same,glycan array binding signal (z-score),[36],-0.174
same,glycan array binding signal (z-score),[37],-0.197
same,glycan array binding signal (z-score),[38],-0.195
same,glycan array binding signal (z-score),[39],-0.195
